High-throughput results as filed in PubChem.
fixLJ activator: increases Burkholderia fixLJ two-component signaling; B. multivorans fixK-promoter GFP reporter, 18 h; hits give high values; z-score (no concentration beside the values); 29,000 tested, 0.3% active; AID 1918990;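 active means replicate mean overnight rise in green fluorescent reporter signal, 3 or more SD over negative controls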
An asterisk follows results filed as active. Many of the other results were omitted from the sample, so hits are more common in it than they were.

What do the screens show for `Cc1ccccc1-n1c(/C=C/c2c(C)[nH]c3ccccc23)nc2ccccc2c1=O`?
fixLJ activator: -0.55

How did COc1cccc(-n2c(/C=C\c3ccc(Cl)cc3)nc3ccccc3c2=O)c1 do in these assays?
fixLJ activator: 0.01

Results for Cc1ccccc1-n1c(/C=C/c2ccc(N(C)C)cc2)nc2ccccc2c1=O ?
fixLJ activator: 21.1*

Results for Cn1cc(C(=O)NCCc2nc(N)cc(=O)[nH]2)c2ccccc21 ?
fixLJ activator: 1.54

How did CN1CCC[C@]2(CO)CCN(C(=O)COc3ccccc3)C[C@@H]12 do in these assays?
fixLJ activator: -0.95
